Here are results for seven compounds from PubChem BioAssay (Tox21).

SMILES strings stand for the structures. Values without a mark were called inactive. Records with an inconclusive call do not appear. Active and inactive are the calls of the source. Unless noted, the call rests on the fitted dose curve; in most records, active means well fitted curve in the direction sought with a large enough effect in the repeat runs; inconclusive means weak or mixed curves; inactive means no such curve, though single readings can be large; an effect the other way counts as inactive or inconclusive.

Assay [1] is described as follows: qHTS assay to identify small molecule antagonists of the constitutive androstane receptor (CAR) signaling pathway - cell viability counter screen (AID 1224837). Further: nearly all actives have a fitted effect of over 45% in size. Further: potency means the concentration at half of the fitted maximal effect. Summed up:
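HepG2 cells stably carrying hCAR and CYP2B6-2.2kb reporter, stimulated with 50 nM CITCO and compounds at 15 concentrations for 23 h at 37 C. Viability measured by CellTiter-Fluor fluorescence.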
For orientation: Quantitative high-throughput screening tests each substance at several concentrations.

The nature of assay [2]: qHTS assay to identify small molecule antagonists of the estrogen related receptor signaling pathway with the pleiotropic PPARgamma coactivator (PGC) from Tox21 10K library - cell viability counter screen (AID 1224840; active means well fitted cell-killing curve with a large enough effect in the repeat runs, not every such curve was filed as active; further: nearly all actives have a fitted effect of over 40% in size; further: potency means the concentration at half of the fitted maximal effect). Summed up:
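PGC/ERR cells (2,000/well) plated 6 h, then compound-treated for 17.5 h at 37 C. Viability measured by CellTiter-Fluor fluorescence after 30 min at 37 C, multiplexed with the pathway assay.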

Assay [3] in a line: qHTS assay to identify small molecule agonists of the hypoxia (HIF-1) signaling pathway (AID 1224846; active means well fitted activation curve with a large enough effect in the signal ratio in the repeat runs, not every such curve was filed as active; the % refers to the signal ratio). Summed up:
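HRE-bla ME-180 beta-lactamase reporter cells in medium with 0.5% dialyzed FBS, pre-incubated 5 h then exposed to compounds 17 h at 37C, 5% CO2; reporter induction read with CCF4-AM FRET substrate.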

The nature of assay [4]: qHTS RealTime-Glo MT Cell Viability Assay in HepG2 cells - 24 hour (AID 1224867). Further: nearly all actives have a fitted effect of over 50% in size. Further: potency means the concentration at half of the fitted maximal effect. Summed up: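 Cells + NanoLuc/prosubstrate dispensed (600 cells/well) → 5 h at 37 C/5% CO2 → compounds in DMSO transferred → 40 h incubation at 37 C, luminescence read at 0, 8, 16, 24, 32, 40 h.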
Assay [5] in a line: A CellTox Green Cytotoxicity Assay to monitor cytotoxicity in HEK293 cells - 0 hour (AID 1224869). Further: nearly all actives have a fitted effect of over 50% in size. Summed up:
(§1)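 HEK293 cells, 600/well, were preincubated 5 hours and then exposed to compounds at 37 C for up to 40 hours. A cell-impermeant cyanine dye staining dead-cell DNA was read by fluorescence at 0, 8, 16, 24, 32 and 40 h time points.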

A short description of assay [6]: qHTS RealTime-Glo MT Cell Viability Assay in HepG2 cells - 40 hour (AID 1224870). Further: nearly all actives have a fitted effect of over 50% in size. Further: potency means the concentration at half of the fitted maximal effect. Summed up:
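HepG2 cells (600/well) mixed with RealTime-Glo MT reagent, settled 5 h at 37 C/5% CO2 before compound addition. Nonlytic NanoLuc luminescence from viable-cell prosubstrate reduction read repeatedly during 40 h treatment at 37 C.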

Assay [7] in a line: A CellTox Green Cytotoxicity Assay to monitor cytotoxicity in HEK293 cells - 40 hour (AID 1224871). Further: nearly all actives have a fitted effect of over 45% in size. Further: potency means the concentration at half of the fitted maximal effect. Summed up: as §1
The nature of assay [8]: qHTS assay to identify small molecule antagonists of the estrogen related receptor signaling pathway with the pleiotropic PPARgamma coactivator (PGC) from Tox21 10K library (AID 1224841; call rule not given here; further: actives are mostly falling curves and most rising ones were filed inactive; nearly all actives have a fitted effect of over 50% in size; further: potency means the concentration at half of the fitted maximal effect). Summed up:
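PGC/ERR cell line, 2,000 cells/well, pre-incubated 6 hours at 37 C, then exposed to compounds for 18 hours at 37 C; luciferase read with One-Glo luminescence after 30 min at room temperature.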

A short description of assay [9]: qHTS assay to identify small molecule agonists of the estrogen related receptor signaling pathway with the pleiotropic PPARgamma coactivator (PGC) from Tox21 10K library (AID 1224842). Further: nearly all actives have a fitted effect of over 15% in size. Summed up: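 PGC/ERR reporter cell line, 2,000 cells per well, incubated 6 h at 37 C before 23 nL compound in DMSO was added. After 18 h at 37 C, One-Glo luminescence read following 30 min at room temperature.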

Assay [10] addresses Thyrotropin receptor (Homo sapiens) (UniProt P16473). The experiment in a line: qHTS assay to identify small molecule agonists of the thyroid stimulating hormone receptor (TSHR) signaling pathway (AID 1224843; calls by dose curve; further: nearly all actives have a fitted effect of over 45% in size; further: potency means the concentration at half of the fitted maximal effect). Summed up:
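Steps: seed 800 TSHR-HEK293 cells per well; add test compound and hold 30 min at ambient temperature; dispense cAMP-d2 then anti-cAMP cryptate; incubate 1 h at ambient; measure fluorescence intensity.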

Assay [11] is described as follows: qHTS assay to identify small molecule agonists of H2AX (AID 1224845; active means well fitted activation curve with a large enough effect in the signal ratio in the repeat runs, not every such curve was filed as active; the % refers to the signal ratio; further: potency means the concentration at half of the fitted maximal effect). Summed up:
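Wild-type CHO-K1 cells, plated overnight, exposed 3hr at 37C to 15 concentrations (0.76% DMSO final). Lysed, then HTRF anti-pH2AX (S139) cryptate and anti-H2AX-d2 antibodies, 24 hr room temperature; 665/620 nm emission read.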

Assay [12] can be described thus: qHTS assay to identify small molecule agonists of H2AX - cell viability counter screen (AID 1224847; calls by dose curve; further: nearly all actives have a fitted effect of over 30% in size; further: potency means the concentration at half of the fitted maximal effect). Summed up: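 Quantitative HTS viability measurement: CHO-K1 wild-type cells in serum (10% FBS) medium, short 3 hr drug exposure at 37C with 0.76% DMSO, CellTiter-Glo luminescent detection.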
A short description of assay [13]: qHTS assay to identify small molecule antagonists of the estrogen related receptor (ERR) signaling pathway from Tox21 library (AID 1224848). Further: nearly all actives have a fitted effect of over 50% in size. Further: potency means the concentration at half of the fitted maximal effect. Summed up: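 Luminescent reporter read-out (ONE-Glo) from NTP's ERR cell line after 18 h treatment at 37 C with DMSO-dissolved Tox21 compounds; cells pre-plated 6 h beforehand at 2,000 per well.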
A short description of assay [14]: qHTS assay to identify small molecule agonists of the estrogen related receptor (ERR) signaling pathway from Tox21 library (AID 1224849; calls by dose curve; further: nearly all actives have a fitted effect of over 15% in size). The conditions noted are these: ERR reporter cell line, ONE-Glo luciferase, 18 h; at 92.4 µM (top of the series) unless noted. Summed up:
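ERR reporter cells (NTP line) pre-incubated 6 hours at 37 C, then exposed to compounds for 18 hours at 37 C. ONE-Glo luciferase luminescence was read after 30 minutes at room temperature.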

The nature of assay [15]: qHTS RealTime-Glo MT Cell Viability Assay in HEK293 cells - 16 hour (AID 1224872). Further: nearly all actives have a fitted effect of over 50% in size. Further: potency means the concentration at half of the fitted maximal effect. Summed up:
(§2)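 Tox21 10K qHTS, HEK293, 600 cells/well, RealTime-Glo reagent co-dispensed with cells; 5 h preincubation, compound by pintool, 37 C, luminescence at 0–40 h.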

Assay [16] addresses Nuclear receptor subfamily 1 group I member 3 (Homo sapiens) (UniProt Q14994). The experiment in a line: qHTS assay to identify small molecule antagonists of the constitutive androstane receptor (CAR) signaling pathway (AID 1224838). Further: nearly all actives have a fitted effect of over 40% in size. Summed up:
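HepG2 cells stably carrying hCAR and a CYP2B6-2.2kb luciferase reporter, seeded 4 hrs before compound (15 concentrations). Stimulated with 50 nM CITCO for 24 hr at 37 C. ONE-Glo luminescence read after 30 min at room temperature.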

The target is the same in assay [17]. The experiment in a line: qHTS assay to identify small molecule agonists of the constitutive androstane receptor (CAR) signaling pathway (AID 1224839). Further: nearly all actives have a fitted effect of over 15% in size. Summed up:
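Double-stable HepG2 cells (hCAR, CYP2B6-2.2kb) seeded 4 h before compound addition. Exposure 24 h with 0.75 uM PK11195 final. Luciferase detected by ONE-Glo.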

Assay [18] in a line: qHTS RealTime-Glo MT Cell Viability Assay in HEK293 cells - 32 hour (AID 1224868). Further: nearly all actives have a fitted effect of over 50% in size. Further: potency means the concentration at half of the fitted maximal effect. Summed up:
as §2

The nature of assay [19]: qHTS assay to identify small molecule agonists of the hypoxia (HIF-1) signaling pathway - cell viability counter screen (AID 1224844; calls by dose curve; further: nearly all actives have a fitted effect of over 50% in size). Summed up: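 HRE-bla ME-180 cells, 2,000/well in 0.5% dialyzed FBS medium, treated 17 h at 37C with compounds. Viability read in the same wells as the bla reporter, by CellTiter-Glo luminescence after 30 min at room temperature.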
On the % scale 0 is the no-effect control and ±100 the full control effect.

Chain of Thyrotropin receptor (Homo sapiens) (P16473 whole entry, looked up): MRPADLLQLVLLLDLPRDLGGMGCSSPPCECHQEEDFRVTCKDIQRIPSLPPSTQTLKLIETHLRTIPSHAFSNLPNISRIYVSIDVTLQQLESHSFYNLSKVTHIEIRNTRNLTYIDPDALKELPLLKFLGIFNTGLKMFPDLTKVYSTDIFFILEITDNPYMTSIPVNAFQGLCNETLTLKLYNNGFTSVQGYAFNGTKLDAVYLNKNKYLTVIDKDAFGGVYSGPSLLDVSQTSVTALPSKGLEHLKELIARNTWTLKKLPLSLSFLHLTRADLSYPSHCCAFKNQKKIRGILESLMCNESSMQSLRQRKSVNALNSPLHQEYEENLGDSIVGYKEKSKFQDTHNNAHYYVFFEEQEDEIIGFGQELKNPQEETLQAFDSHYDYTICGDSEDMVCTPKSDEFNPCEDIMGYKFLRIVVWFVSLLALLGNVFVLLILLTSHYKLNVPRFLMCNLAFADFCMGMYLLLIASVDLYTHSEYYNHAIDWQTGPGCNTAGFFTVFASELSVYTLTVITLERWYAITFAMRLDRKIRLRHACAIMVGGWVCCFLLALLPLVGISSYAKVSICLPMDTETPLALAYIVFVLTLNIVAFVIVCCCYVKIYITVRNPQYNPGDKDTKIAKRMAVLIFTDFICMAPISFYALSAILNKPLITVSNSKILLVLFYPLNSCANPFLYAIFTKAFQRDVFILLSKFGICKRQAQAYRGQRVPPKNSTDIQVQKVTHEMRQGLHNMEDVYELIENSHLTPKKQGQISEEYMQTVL
Chain of Nuclear receptor subfamily 1 group I member 3 (Homo sapiens) (Q14994 whole entry, looked up): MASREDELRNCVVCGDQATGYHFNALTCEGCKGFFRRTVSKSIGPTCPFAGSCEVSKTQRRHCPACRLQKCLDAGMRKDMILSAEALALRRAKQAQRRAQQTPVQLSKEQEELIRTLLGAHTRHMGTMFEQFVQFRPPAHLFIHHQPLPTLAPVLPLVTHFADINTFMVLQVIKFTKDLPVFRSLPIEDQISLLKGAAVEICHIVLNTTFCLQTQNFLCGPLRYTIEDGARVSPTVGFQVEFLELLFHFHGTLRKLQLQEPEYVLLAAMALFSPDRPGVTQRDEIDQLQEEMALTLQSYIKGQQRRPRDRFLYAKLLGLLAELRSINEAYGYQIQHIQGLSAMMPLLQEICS

For the compound `CCC(Cl)C(Cl)C(Cl)CC(Cl)C(Cl)C(C)Cl` (centres undefined), the Potency entry in [1], in [2], in assay [3], in assay [4], in [5] and in assay [6] was “inactive” each time. In addition, the Potency entry in assay [7] was “inactive”.

Turning to `CNCc1cc(F)ccc1Oc1ccc(Cl)c(Cl)c1`, the Potency is 61.1 µM (active) in assay [1]; 54.5 µM (active) in assay [10]; 45 µM (active) in assay [12]; 48.6 µM (active) in [13]; 49 µM (active) in [4]; 49 µM (active) in [7]. Also, the Potency entry in [8], in assay [9], in assay [11] and in assay [5] was “inactive” in each case. Moreover, the activity change, positive = activation in [14] is -40.3%.

Consider `O=C(Nc1cccc(Cl)c1)OCC#CCCl`, for which the Potency in assay [1] was 38.6 µM (active); in assay [2], 48.6 µM (active); in assay [8], 21.7 µM (active); in [11] it was 113 µM (active); in assay [13], 30.6 µM (active); in [4] it was 49 µM (active). Also, the Potency in assay [6] was 49 µM (active); in [7], 43.6 µM (active); in assay [15], 54.9 µM (active). Moreover, the Potency entry in assay [9], in assay [12] and in assay [5] was “inactive” each time. In addition, the activity change, positive = activation in assay [14] was -74.2%.

With `NC(=O)N1C(=O)C(C(=O)c2cc(Cl)cs2)c2cc(F)c(Cl)cc21` (centres undefined), the Potency result in assay [16], in [17], in assay [9], in assay [10], in assay [11] and in [13] was “inactive” each time. Further, the Potency entry in assay [18], in assay [5], in [7] and in [15] was “inactive” each time. Further, the Potency in [2] is 30.6 µM (active); in assay [8] it was 38.6 µM (active). The activity change, positive = activation in [14] was -9.34%.

As to `COc1c(C)c2c(c(O)c1C/C=C(\C)CCC(=O)O)C(=O)OC2`, the Potency entry in [1], in assay [2], in assay [9], in [12], in assay [13] and in assay [4] was “inactive” in each case. For the same compound, the Potency entry in [5], in [6], in assay [7] and in assay [15] was “inactive” each time. Moreover, the Potency in [8] was 2.66 µM (active); in assay [11], 0.875 µM (active).

Regarding `N=C1C=CC(=C(c2ccc(N)cc2)c2ccc(N)cc2)C=C1`, the Potency in [1] was 27.3 µM (active); in assay [8] it was 3.44 µM (active); in [12], 28.4 µM (active); in [13] it was 2.17 µM (active); in [4], 24.5 µM (active); in [18] it was 2.19 µM (active). Further, the results for the Potency in assay [6] and in assay [15] were 38.9 µM (active) and 3.09 µM (active), respectively. The Potency entry in assay [17], in [9], in assay [19], in assay [5] and in [7] was “inactive” throughout. The activity change, positive = activation in assay [14] is -66.1%.

Take `C=C(C)C(=O)OCC(O)COc1ccc(C(C)(C)c2ccc(OCC(O)COC(=O)C(=C)C)cc2)cc1` (centres undefined): the Potency in assay [1] is 61.1 µM (active); in assay [2] it was 30.6 µM (active); in assay [8], 43.3 µM (active); in [12], 35.7 µM (active); in assay [13] it was 27.3 µM (active); in assay [4] it was 19.5 µM (active). For the same compound, the Potency is 12.3 µM (active) in assay [18] and 9.77 µM (active) in assay [15]. Further, the Potency entry in assay [17], in assay [9], in assay [10], in [11] and in assay [5] was “inactive” throughout. Also, the activity change, positive = activation in [14] was -80.3%.
